# A selection: hits, their analogues and other compounds. The true share with any hit is near 1.9%.
# ATG4B inhibitor: ATG4B (human) cysteine protease inhibition; Q9Y4P1; ATG4B cleavage of LC3-PLA2, NBD-HPC fluorescence, 1 h; inhibition, % at 8.33 µM; actives 0.51% (n = 340,000); AID 504462; in the data active = inhibition above about 40%
# H9c2 protect: myocardial damage modulation in H9c2 cells | H9c2 cardiomyocytes, H2O2 injury protection, ATPLite, 2 h | protection from H2O2 cell death, % at 20 µM | actives 0.63% (n = 360,000) | AID 588492;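 active = compounds giving at least 50% protection of heart cells from peroxide-induced death in the single-dose screen, raw or plate-pattern-corrected value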;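 note: 0% = DMSO wells with peroxide and 100% = DMSO wells without peroxide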
# PP5 primary: inhibitors of human protein phosphatase 5 (PP5). P53041. purified PP5c, OMFP substrate fluorescence. inhibition, % at 6.7 µM. actives 0.18% (n = 320,000). AID 1987;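 active = inhibition above the campaign's mean inhibition across all tested compounds plus 3 SD, cut at about 9.5% in these data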;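 note: 0% = DMSO only and 100% = 100 µM cantharidin control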
# PP1 inh: PP1-alpha (human) inhibition in PP5 counter-screen; AID 2235; P62136; purified PP1alpha, OMFP fluorescence; actives 0.9% (n = 320,000); inhibition, % at 6.7 µM;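 active = inhibition above the mean inhibition of all tested compounds plus 3 SD, computed separately for each screening campaign, cut at about 15% in these data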
# Target sequence (P62136 whole entry, looked up): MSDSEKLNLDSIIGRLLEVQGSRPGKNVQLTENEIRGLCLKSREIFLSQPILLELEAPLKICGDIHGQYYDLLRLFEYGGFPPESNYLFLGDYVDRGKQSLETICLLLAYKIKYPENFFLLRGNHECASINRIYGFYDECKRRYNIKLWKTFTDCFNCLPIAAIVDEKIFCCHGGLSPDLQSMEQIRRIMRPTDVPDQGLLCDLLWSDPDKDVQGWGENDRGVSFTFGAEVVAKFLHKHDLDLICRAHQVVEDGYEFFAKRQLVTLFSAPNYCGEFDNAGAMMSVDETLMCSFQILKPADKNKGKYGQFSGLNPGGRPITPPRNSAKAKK
# * marks the source's active call; other numbers are inactive results; nt = no result shown.
SMILES,ATG4B inhibitor,H9c2 protect,PP5 primary,PP1 inh
CCCCN(CCCC)Cc1cc(=O)oc2cc(OC)c(Cl)cc12,nt,1,nt,nt
Cc1ccc(-n2nc(C(=O)c3ccccc3)n3c(=O)c(Cc4ccccc4)nnc23)cc1,-11,2,1,17*
CC1CCN(S(=O)(=O)c2ccc(NC(=O)C3CSC4(C)CCC(=O)N34)cc2)CC1 (centres undefined),-18,-5,-1,-1
Cc1c(NC(=O)Cn2[nH]c(=O)c3ccccc3c2=O)c(=O)n(-c2ccccc2)n1C,-1,64*,1,-4
Cc1cc(N2C(=O)C(O)=C(C(=O)c3cc4ccccc4o3)C2c2cccs2)no1 (centres undefined),-3,7,3,19*
COc1ccc(-c2nnc3sc(COc4ccccc4)nn23)cc1,-10,36,1,1
CCN(Cc1ccncc1)C(=O)C1CCC(=O)N(Cc2ccc(Cl)cc2)C1 (centres undefined),0,1,0,-4
Oc1cccc(/C=N/NC(=S)NCCN2CCOCC2)c1O,-8,49*,-3,0
Cc1nc2nc(-c3ccccc3)cc(=O)n2[nH]1,-6,-20,1,1
COc1ccc(-c2ccc(-c3noc(-c4ccco4)n3)c(OC)n2)cc1,0,-7,-1,16*
Cc1cc(C)cc(NC(=O)/C(C#N)=C/c2cn(CC(=O)NCc3ccco3)c3ccccc23)c1,-2,20,0,4
COc1ccc(CCCNC(=O)C2(C)Cc3c(-c4ccc(NC(C)=O)cc4)ccnc3O2)cc1 (centres undefined),nt,64*,nt,nt
CCOc1ccccc1NC(=O)C(=O)N/N=C/c1cc(Br)ccc1O,1,57*,1,-2
CC(C)=NNc1cnnc2ccc([N+](=O)[O-])cc12,nt,56*,nt,nt
Cc1cnc(NC(=O)CC2OC(=O)c3ccccc32)s1 (centres undefined),-9,1,nt,nt
CC(C)c1ccc(NC(=O)[C@H](Cc2c[nH]c3ccccc23)NC(=O)[C@@H]2Cc3ccccc3CN2)cc1,5,-4,5,16*
COc1c(C)cc(Br)cc1C(=O)Nc1cccc(-c2nc3ncccc3o2)c1,-8,115*,3,6
CSc1ccc(C2=C/C(=C3/SC(=S)NC3=O)c3ccccc3O2)cc1,0,-8,nt,nt
Oc1ccc2oc3c(c2c1C=NCc1ccncc1)CCCC3,-4,67*,1,-2
Cn1c(C(=O)N[C@@H](C(=O)O)c2ccccc2)cc2cc(F)ccc21,5,-1,-2,-3
O=c1c2ccccc2c(C=NC2CCS(=O)(=O)C2)c(O)n1-c1ccccc1 (centres undefined),-11,3,2,2
Cc1ccc(C(=O)N/C(=C\c2ccccc2)C(=O)NCCN2CCOCC2)cc1,9,-5,2,-2
O=C(NCCOc1ccc(Cl)cc1)c1cccc(S(=O)(=O)N2CCCC2)c1,3,-7,3,0
CCC(C)[C@H]1CNC(=S)N1CCc1cc(C(F)(F)F)cc(C(F)(F)F)c1 (some centres undefined),0,-4,9.6*,3
CCOC(=O)c1ccc(NC(=O)COc2cc(=O)n(CC)c3ccccc23)cc1,-3,9,-1,-4
SMILES,ATG4B inhibitor,H9c2 protect,PP5 primary,PP1 inh
O=C1CC(c2ccc(O)c(O)c2)Oc2cc(O)cc(O)c21 (centres undefined),-7,18,0,16*
Cc1ccc(C(=O)Nc2ccc(C(=O)N/N=C/c3ccncc3)cc2)cc1,nt,nt,-1,16*
O=C(COc1ccccc1)N[C@@H]1c2ccccc2CC[C@H]1OCc1ccccc1,13,-12,nt,nt
C=CCn1c(SCc2cc([N+](=O)[O-])cc3c2OCOC3)nc2cc(C(=O)O)ccc2c1=O,-8,16,0,0
Cc1cccn2c(=O)c3cc(C#N)c(=NC(=O)c4cccs4)n(CCCOC(C)C)c3nc12,-6,57*,2,-2
CN(C)CCCN1c2ccccc2Sc2ccccc21,3,50*,0,-4
CCc1ccc(C(=O)C(C)OC(=O)Cc2n[nH]c(=O)c3ccccc23)cc1 (centres undefined),-10,5,0,-2
COc1cc(/C=N/NC(=O)c2cnn3c(C)cc(-c4ccccc4)nc23)ccc1O,-27,76*,4,0
Oc1c(C=NCc2ccncc2)sc2ccccc12,-4,nt,-1,1
C/C(=N\OC(=O)c1cccc(C(F)(F)F)c1)c1sc(-c2ccccc2)nc1C,7,4,-1,-4
C/C(=N\Nc1ccc(S(=O)(=O)Nc2ccccc2)cc1[N+](=O)[O-])c1ccncc1,nt,nt,-2,-3
COc1cccc(C2c3cc4c(cc3OC(N3CCOCC3)C2C)OCO4)c1O (centres undefined),-3,3,nt,nt
CCCN(CCC)S(=O)(=O)c1ccc(C(=O)Nc2nnc(COC)o2)cc1,-6,16,2,11
CCc1cc(C(=O)Nc2nc(-c3ccccn3)cs2)sc1C,5,72*,3,16*
CCCCN(C(=O)c1c(C)noc1C)c1c(N)n(CCC)c(=O)[nH]c1=O,-5,1,-1,-4
COc1ccc(Nc2nc(C(=O)N3CCc4ccccc4C3)cs2)cc1,22,1,-5,6
Cc1ccc(C(=O)Nc2scc(-c3ccccc3)c2C(=O)O)cc1,22,-14,0,0
O=c1c2ccc(Cl)cc2nc(-c2cccc(C(F)(F)F)c2)n1O,6,24,3,16*
COc1cc(-c2nnc(-c3cccs3)o2)cc(OC)c1OC,-5,8,2,-1
C=C(C)C1CC=C(C)/C(=N/NC(=O)CNc2ccc(C)cc2C)C1 (centres undefined),-8,-2,1,-4
O=C(CCN1CCN(C(c2ccccc2)c2ccccc2)CC1)N/N=C/c1ccc(O)cc1O,-14,61*,0,7
CCOc1ccc(OCC(=O)OC(C)C(=O)NC2CCCC2)cc1 (centres undefined),-1,7,nt,nt
O=C1NC(=S)S/C1=C\c1ccc(SCc2ccco2)o1,67*,-8,5,13
NS(=O)(=O)c1cccc(NC(=O)COC(=O)CCc2ccccc2)c1,-7,1,1,0
Cc1ccc(NC2CCCN(C(=O)c3ccnc(Cl)c3)C2)cc1C (centres undefined),9,2,1,-1
CCOCCC(=O)Nc1nnc(CCc2ccccc2)s1,-1,-2,nt,nt
COc1ccc(-n2c(C)c(C(C)=O)c3cc(OC(C)=O)ccc32)cc1,-7,53*,nt,nt
Cc1nn(-c2ccc([N+](=O)[O-])cc2)c2c1C(c1cccc(Br)c1)N1C(=N2)C(=O)Nc2ccccc21 (centres undefined),11,56*,0,2
CCOC(=O)c1ccc(-c2ccc(C3Nc4ccccc4C(=O)N3O)o2)cc1 (centres undefined),5,59*,1,8
Cc1ccc(CSCCNC(=O)c2ccccc2)cc1,-3,-4,3,-1

# High-throughput results (PubChem)
